An excerpt weighted towards active compounds, which were near 18% of everything screened.
DT40 TDP1 no CPT: qHTS for Inhibitors of human tyrosyl-DNA phosphodiesterase 1 (TDP1): qHTS in cells in absence of CPT; DT40 Tdp1-/- hTDP1 cells, no CPT, ATP luminescence, 48 h; Potency, µM (top dose mostly 46.2 µM), for inactives: top-dose activity change, negative = growth inhibition, usual class: inhibitors; 420,000 compounds, 15% hits; also: potency is read from the fitted curve at half-maximal effect; nearly all actives have a fitted effect of over 55% in size
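Seeded 400 DT40-hTDP1 cells/well (vehicle DMSO, no 20 nM CPT); pinned compounds; ≥48 hr at 37 °C; CellTiter-Glo luminescence as viability measure.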
DT40 TDP1 CPT: DT40-hTDP1 cell growth loss with CPT; Potency, µM (top dose mostly 46.2 µM), for the others: at the top dose activity change, negative = growth inhibition, actives largely listed as inhibitors; chicken DT40 Tdp1-/-;hTDP1 cells + 20 nM CPT, ATP luminescence, 48 h; 420,000 compounds, 12% hits; also: potency is read from the fitted curve at half-maximal effect; nearly all actives have a fitted effect of over 55% in size
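Cell growth measured by CellTiter-Glo luminescence after a minimum 48 h, 37 C compound exposure with 20 nM CPT in Tdp1-knockout DT40 cells stably expressing hTDP1, seeded 400/well; qHTS titration format.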
LDHA block: blocks human lactate dehydrogenase A; P00338; purified LDHA, NADH/diaphorase-resazurin fluorescence; hits give low values; activity change, % (values are at about 110 or 230 µM); 480,000 compounds, 0.15% hits; AID 1347041; in the data active = activity change below about -30%; inconclusive = mostly about -25% to -30%;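 also: plate controls were DMSO wells for no effect and wells without enzyme for full effect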
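LDH5 2 nM; NADH 0.06 mM, pyruvate 0.2 mM; 200 mM Tris pH 7.4, EDTA, Tween-20; 5 min RT. Detection: diaphorase 0.133 mg/mL + resazurin 37 µM, fluorescence ex540/em590 at 0 and 20 min; normalized to enzyme-free and DMSO wells.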
IL1B secr inh: blocks inflammasome-driven IL-1 beta release | THP-1 LPS/ATP IL-1B secretion, AlphaLISA, 16 h; hits give low values | activity change, % at 57.5 µM | 360,000 compounds, 4.7% hits; in the data active = activity change below about -50%; inconclusive = mostly about -30% to -49%
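Secreted IL-1B measured by AlphaLISA bead assay after 16 h compound exposure of THP-1 cells; compounds (final up to 57.5 uM) added 1 h before LPS (250 ng/mL) and ATP (1.25 mM) stimulation; lower signal means less secretion.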
RORg inh: ROR gamma (mouse) transcription inhibition; P51450; Drosophila S2 Gal4-RORgamma UAS-luciferase reporter, 20 h; Potency, µM (series often up to 53.6 µM), inactives show top-dose activity change, negative = inhibition, actives largely listed as inhibitors; 310,000 compounds, 5.4% hits; also: potency is read from the fitted curve at half-maximal effect; nearly all actives have a fitted effect of over 60% in size
Target sequence (P51450 whole entry, looked up, the tested form may be a part): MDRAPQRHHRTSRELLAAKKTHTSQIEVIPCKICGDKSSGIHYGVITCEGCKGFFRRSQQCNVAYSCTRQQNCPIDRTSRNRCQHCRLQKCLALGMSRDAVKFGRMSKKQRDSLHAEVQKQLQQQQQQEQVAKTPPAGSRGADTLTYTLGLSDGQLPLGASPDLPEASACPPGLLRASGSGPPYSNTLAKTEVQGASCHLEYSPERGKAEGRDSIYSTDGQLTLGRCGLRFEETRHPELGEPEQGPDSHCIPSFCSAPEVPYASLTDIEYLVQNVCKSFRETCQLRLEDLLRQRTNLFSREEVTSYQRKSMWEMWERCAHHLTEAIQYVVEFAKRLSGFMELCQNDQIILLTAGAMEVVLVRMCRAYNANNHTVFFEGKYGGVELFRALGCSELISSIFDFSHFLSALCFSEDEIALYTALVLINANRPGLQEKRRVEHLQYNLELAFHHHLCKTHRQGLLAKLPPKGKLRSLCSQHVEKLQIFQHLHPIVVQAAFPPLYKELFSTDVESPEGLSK
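In this cell-based reporter format, copper sulfate (700 uM final) drives Gal4–ROR gamma fusion expression from a metallothionein promoter in Drosophila Schneider cells; compounds preincubated 1 hr, reporter read after 20 hr at ambient temperature.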
Gal4-VP16 FLuc: counter-screen for ROR gamma inhibitors: Gal4-VP16 reporter. AID 2546. 310,000 compounds, 3.5% hits. Potency, µM (doses to about 53.6 µM), for the others: at the top dose activity, negative = inhibition, most hits filed as inhibitors. Drosophila S2 Gal4-VP16 UAS-luciferase, luminescence, 20 h;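 also: Gal4-VP16 expression switched on by copper sulfate through the metallothionein promoter; potency is read from the fitted curve at half-maximal effect; nearly all actives have a fitted effect of over 50% in size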
Active calls of the source: *; [ ] = remark or other dose. Unless noted, calls follow the shape of the dose curve; as a rule, active = well fitted curve in the direction sought with a large enough effect; inconclusive = small, poorly fitted or top-dose-only effect, or another doubt; inactive = no such curve, though single readings can be large; an effect the other way counts as inactive or inconclusive. Unless noted, % is scaled to controls: 0 for no effect and ±100 for the full control effect.

Results for NS(=O)(=O)c1ccc(S(=O)(=O)N2CCN(c3nc(-c4ccccc4)nc4ccccc34)CC2)cc1 ?
DT40 TDP1 no CPT: inconclusive; DT40 TDP1 CPT: inconclusive; LDHA block: -2.1

Results for C=CCN(C(=O)Nc1ccc(Cl)cc1)C1CC(=O)N(c2ccc(OC)cc2)C1=O (configuration not stated) ?
DT40 TDP1 no CPT: -13.8%; DT40 TDP1 CPT: 23.1µM*; LDHA block: -4.1; IL1B secr inh: 11.9; RORg inh: 26.8%; Gal4-VP16 FLuc: -6.0%

What do the screens show for `COc1ccc(OC)c(CNn2c(-c3cccc(C)c3)nc3ccccc3c2=O)c1`?
DT40 TDP1 no CPT: inconclusive; DT40 TDP1 CPT: inconclusive; LDHA block: -2.5; IL1B secr inh: -3.7; RORg inh: 7.4%; Gal4-VP16 FLuc: -5.1%

How did Cc1c(C(=O)N(C)C)sc2nc(-c3ccccn3)[nH]c(=O)c12 do in these assays?
DT40 TDP1 no CPT: inconclusive; DT40 TDP1 CPT: -21.9%; LDHA block: 7.4; IL1B secr inh: -9.1; RORg inh: inconclusive; Gal4-VP16 FLuc: -13.3%

Results for CC(=O)C1=C(S(=O)(=O)c2ccc(C)cc2)CS(=O)(=O)C1 ?
DT40 TDP1 no CPT: 4.61µM*; DT40 TDP1 CPT: 3.66µM*; LDHA block: -8.0; IL1B secr inh: inconclusive; RORg inh: inconclusive; Gal4-VP16 FLuc: 6.3%[10 µM]

Results for CCCCC1=CC2=C(c3ccco3)C(=O)C(C)(OC(=O)c3ccc(OC)cc3)C(=O)C2=CN1CCc1ccccn1 (configuration not stated) ?
DT40 TDP1 no CPT: 9.2µM*; DT40 TDP1 CPT: 5.8µM*; LDHA block: 11.2; IL1B secr inh: -6.9; RORg inh: 15.2%; Gal4-VP16 FLuc: 4.4%

How did COC(=O)c1ccc(CSc2nnc(-c3c[nH]c4ccccc34)n2-c2ccccc2)cc1 do in these assays?
DT40 TDP1 no CPT: 16.4µM*; DT40 TDP1 CPT: 20.6µM*; LDHA block: -4.8; IL1B secr inh: inconclusive; RORg inh: inconclusive; Gal4-VP16 FLuc: -14.3%

Results for O=C(c1cc(=O)c2ccccc2o1)N1CCN(Cc2ccccc2)CC1 ?
LDHA block: 0.2

What do the screens show for `CC(=O)CSc1nc(-c2ccccc2)[nH]c1S(=O)(=O)c1ccc(C)cc1`?
DT40 TDP1 no CPT: 3.26µM*; DT40 TDP1 CPT: inconclusive; LDHA block: -2.0

What do the screens show for `CCCOc1ccc(C2C(=O)N(C3CCCCCC3)CC(=O)N2Cc2ccccc2OC)cc1OC` (configuration not stated)?
DT40 TDP1 no CPT: 16.4µM*; DT40 TDP1 CPT: 25.9µM*; LDHA block: 15.4

Results for O=C(NCCNC(=O)c1cc(OCC(F)(F)F)ccc1OCC(F)(F)F)Nc1ccc(OC(F)(F)F)cc1 ?
DT40 TDP1 no CPT: 23.1µM*; DT40 TDP1 CPT: inconclusive; LDHA block: 1.3; IL1B secr inh: 65.2; RORg inh: 34.1%; Gal4-VP16 FLuc: -18.7%

Results for CC1CC(NC(=O)Cc2ccc(Br)cc2)CC(C)(C)C1 (configuration not stated) ?
DT40 TDP1 no CPT: inconclusive; DT40 TDP1 CPT: 16.4µM*; LDHA block: 2.6; IL1B secr inh: -10.6; RORg inh: inconclusive; Gal4-VP16 FLuc: -5.0%

How did CCc1ccc(NS(=O)(=O)c2cc(Br)cc3c2N(C(C)=O)CC3)cc1 do in these assays?
DT40 TDP1 no CPT: -13.4%; DT40 TDP1 CPT: -1.2%; LDHA block: -2.6

How did CC(C)Cn1c(N)c(C(=O)COC(=O)c2cc(C(F)(F)F)nc3ccccc23)c(=O)n(C)c1=O do in these assays?
DT40 TDP1 no CPT: 18.4µM*; DT40 TDP1 CPT: 8.2µM*; LDHA block: -3.5; IL1B secr inh: 6.0; RORg inh: inconclusive; Gal4-VP16 FLuc: inconclusive

How did c1ccc(CNCc2ccc(OCc3ccccc3)cc2)cc1 do in these assays?
LDHA block: -0.5

What do the screens show for `COc1ccccc1NC(=O)C1CCN(c2ncnc3c2nc2n3CCCCC2)CC1`?
DT40 TDP1 no CPT: 18.4µM*; DT40 TDP1 CPT: 23.1µM*; LDHA block: -0.5; IL1B secr inh: inconclusive; RORg inh: 18.9%; Gal4-VP16 FLuc: -5.6%

How did CN1C(=O)C(O)(CC(=O)/C=C/c2ccco2)c2ccccc21 (configuration not stated) do in these assays?
DT40 TDP1 no CPT: -15.6%; DT40 TDP1 CPT: 3.7%; LDHA block: 3.3; IL1B secr inh: -4.1; RORg inh: 16.8%; Gal4-VP16 FLuc: inconclusive

How did CCOC(=O)c1ccccc1NC(=O)N(C)CCc1c(C)nn(CC)c1C do in these assays?
DT40 TDP1 no CPT: 16.4µM*; DT40 TDP1 CPT: 20.6µM*; LDHA block: -4.6

Results for Cc1ccc(-n2nc(-c3noc(C(=O)N4CCC(c5ccccc5)C4)n3)c(=O)n(C)c2=O)cc1 (configuration not stated) ?
LDHA block: -3.8

How did C[C@@H]1[C@H]2[C@@H]3CC[C@@H](C3)[C@H]2CN[C@H]1c1cn(Cc2ccccc2)c2ccccc12 do in these assays?
DT40 TDP1 no CPT: inconclusive; DT40 TDP1 CPT: 16.4µM*; LDHA block: -2.7; IL1B secr inh: -27.2

What do the screens show for `COC(=O)c1cccc(-n2c(CCC(=O)O)ccc2-c2ccc(OC)cc2)c1`?
DT40 TDP1 no CPT: 14.6µM*; DT40 TDP1 CPT: 14.6µM*; LDHA block: -0.3

What do the screens show for `COc1ccc(NS(=O)(=O)c2ccc(C)c(C(=O)N3CCCCCCC3)c2)cc1`?
DT40 TDP1 no CPT: inconclusive; DT40 TDP1 CPT: inconclusive; LDHA block: -2.2; IL1B secr inh: 11.6

How did CC(C)OC(=O)CCNC(=O)c1ccccc1-c1ncc(-c2ccccc2)o1 do in these assays?
LDHA block: -7.9

Results for O=C1c2ccccc2C(=O)C1c1ccnc2ccccc12 ?
DT40 TDP1 no CPT: 13µM*; DT40 TDP1 CPT: 5.8µM*; LDHA block: -1.0; IL1B secr inh: 8.9; RORg inh: inconclusive; Gal4-VP16 FLuc: inconclusive

Results for COc1ccc(C(C)=O)cc1CSc1nc(NCc2ccccc2)c2ccccc2n1 ?
DT40 TDP1 no CPT: 23.1µM*; DT40 TDP1 CPT: inconclusive; LDHA block: 3.6

Results for CCN(Cc1nc2cc(Cl)ccc2c(=O)[nH]1)C(=O)CNC(=O)c1ccc(F)cc1 ?
LDHA block: 1.1

What do the screens show for `COc1ccc(-c2cc(=O)oc3cc(OCC(=O)NCCCn4ccnc4)ccc23)cc1`?
DT40 TDP1 no CPT: inconclusive; DT40 TDP1 CPT: 20.6µM*; LDHA block: -6.5; IL1B secr inh: -4.8; RORg inh: 43.2%; Gal4-VP16 FLuc: -19.9%

Source: PubChem BioAssay
